Hit rate of the full screen: of about 39,000 compounds, about 220 (0.56%) showed activity. For the sample, actives were picked, then their nearest neighbours and some compounds at random.
tested on: Escherichia coli K-12 BW25113; test: relative growth (OD600 normalised to plate interquartile mean) (fraction); higher = less growth inhibition, active = 0.2 or less; conditions: 50 µM; LB; incubation time: overnight (16-24 h)
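Note: Wild-type cells incubated without shaking, value is the mean of two biological replicates.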

Row | Structure (SMILES) | relative growth
1 | C[C@H](CO)N1C[C@H](C)[C@@H](CN(C)CC2CCCCC2)Oc2ccc(NC(=O)CCN3CCOCC3)cc2C1=O | 0.981 (inactive)
2 | O=C1CN(/N=C/c2ccc([N+](=O)[O-])o2)C(=O)N1 | 0.031 (active)
3 | C[C@@H]1CN([C@H](C)CO)C(=O)c2cc(NS(=O)(=O)c3ccc(F)cc3)ccc2O[C@@H](C)CCCCO[C@@H]1CN(C)C(=O)C1CCCCC1 | 0.993 (inactive)
4 | CCCN(C)C[C@@H]1OCCCC[C@@H](C)Oc2ccc(NC(=O)Nc3ccccc3)cc2C(=O)N([C@H](C)CO)C[C@@H]1C | 1.01 (inactive)
5 | Cc1cc(=O)c(C(=O)N[C@@H](C(=O)N[C@@H]2C(=O)N3C(C(=O)O)=C(CSc4nnnn4C)CS[C@H]23)c2ccc(O)cc2)c[nH]1 | 0.0389 (active)
6 | CC[C@H](C)[C@H](N)C1=N[C@H](C(=O)N[C@@H](CC(C)C)C(=O)N[C@@H]2CCC(=O)[O][Zn][O]C(=O)C[C@H]3NC(=O)[C@H](Cc4c[nH]cn4)NC(=O)[C@@H](Cc4ccccc4)NC(=O)[C@H]([C@@H](C)CC)NC(=O)[C@@H](CCCN)NC(=O)[C@H](CCCCNC(=O)[C@H](CC(N)=O)NC3=O)NC(=O)[C@H]([C@@H](C)CC)NC2=O)CS1 | 0.696 (inactive)
7 | COc1ccc(-c2cn(CCCNC(=O)[C@H](Cc3ccccc3)NS(=O)(=O)c3ccc(C)cc3)nn2)cc1OC | 1.02 (inactive)
8 | C[C@H]1CN([C@@H](C)CO)C(=O)c2cccc(NC(=O)C3CC3)c2O[C@@H]1CN(C)S(=O)(=O)c1ccc(Cl)cc1 | 1 (inactive)
9 | CCCNC(=O)N1CC[C@]2(CC1)CN([C@@H](CO)c1[nH]c3cc(ccc3c12)OC)C(=O)CN1CCOCC1 | 0.998 (inactive)
10 | C[C@H]1CCCCO[C@H](CN(C)S(=O)(=O)c2cn(C)cn2)[C@@H](C)CN([C@@H](C)CO)C(=O)c2cc(NS(=O)(=O)c3cn(C)cn3)ccc2O1 | 0.995 (inactive)
11 | C[C@@H]1CCCCO[C@@H](CN(C)S(=O)(=O)c2cccs2)[C@@H](C)CN([C@H](C)CO)C(=O)c2cc(NC(=O)Nc3ccccc3)ccc2O1 | 1.02 (inactive)
12 | C[C@H](NC(=O)C[C@H]1C=C[C@H](NC(=O)CN2CCOCC2)[C@@H](CO)O1)c1ccccc1 | 0.983 (inactive)
13 | C[C@@H]1CCCCO[C@H](CN(C)C(=O)Nc2ccc(C(F)(F)F)cc2)[C@@H](C)CN([C@@H](C)CO)C(=O)c2cc(NC(=O)c3ccncc3)ccc2O1 | 0.979 (inactive)
14 | CCCCCCCCCC(=O)N[C@@H](Cc1c[nH]c2ccccc12)C(=O)N[C@H](CC(N)=O)C(=O)N[C@@H](CC(=O)O)C(=O)N[C@@H]1C(=O)NCC(=O)N[C@@H](CCCN)C(=O)N[C@@H](CC(=O)O)C(=O)N[C@H](C)C(=O)N[C@@H](CC(=O)O)C(=O)NCC(=O)N[C@H](CO)C(=O)N[C@@H]([C@H](C)CC(=O)O)C(=O)N[C@@H](CC(=O)c2ccccc2N)C(=O)O[C@@H]1C | 0.952 (inactive)
15 | CN(C)[C@@H]1C(=O)[C@@H](C(N)=O)C(=O)[C@@]2(O)C(=O)[C@H]3C(=O)c4c(O)ccc(Cl)c4[C@@H](O)[C@H]3C[C@@H]12 | 0.0324 (active)
16 | CCC(=O)OC1C(OC2C(C)C(OC3CC(C)(OC)C(O)C(C)O3)C(C)C(=O)OC(CC)C(C)(O)C(O)C(C)C(=O)C(C)CC2(C)O)OC(C)CC1N(C)C.CCCCCCCCCCCCOS(=O)(=O)O (stereo not drawn) | 0.953 (inactive)
17 | C[C@@H]1CN([C@H](C)CO)C(=O)Cc2cc(NC(=O)CCN3CCOCC3)ccc2O[C@H]1CN(C)Cc1ccc(C(=O)O)cc1 | 1.03 (inactive)
18 | CC(C)NC(=O)Nc1ccc2c(c1)C(=O)N([C@H](C)CO)C[C@@H](C)[C@H](CN(C)S(=O)(=O)c1ccc(Cl)cc1)O2 | 1.03 (inactive)
19 | NC[C@H]1OB(O)c2c(OCCCO)cccc21 | 0.04 (active)
20 | CN(C)CC(=O)N[C@@H]1C=C[C@H](CC(=O)O)O[C@H]1CO | 0.997 (inactive)
21 | CC1=C(C(=O)O)N2C(=O)[C@@H](NC(=O)[C@H](N)c3ccccc3)[C@H]2SC1 | 1.03 (inactive)
22 | C[C@H](CO)N1C[C@H](C)[C@@H](CN(C)S(=O)(=O)c2ccc(F)cc2)Oc2ccc(NC(=O)c3ccncc3)cc2CC1=O | 0.989 (inactive)
23 | C[C@@H]1CN([C@H](C)CO)C(=O)c2cc(NS(=O)(=O)c3ccccc3)ccc2O[C@@H](C)CCCCO[C@H]1CN(C)Cc1ccc(C(F)(F)F)cc1 | 1.07 (inactive)
24 | C[C@@H]1CCCCO[C@H](CN(C)Cc2ccc3c(c2)OCO3)[C@H](C)CN([C@@H](C)CO)C(=O)c2cc(NC(=O)NC3CCCCC3)ccc2O1 | 1.01 (inactive)
25 | CCS(=O)(=O)Nc1ccc2c(c1)C(=O)N(C)[C@@H]1CC[C@@H](CC(=O)NCc3ccc(OC)cc3)O[C@@H]1CO2 | 1.01 (inactive)
26 | NC1(CC(=O)O)CCN(Cc2ccccc2)CC1 | 0.999 (inactive)

Row | Structure (SMILES) | relative growth
27 | Cc1noc(C)c1NC(=O)N(C)C[C@H]1OCCCC[C@@H](C)Oc2ccc(NC(=O)C3CCCCC3)cc2C(=O)N([C@@H](C)CO)C[C@H]1C | 0.976 (inactive)
28 | O=C(O)[C@H]1O[C@@H](Oc2c(-c3ccc(O)cc3)oc3cc(O)cc(O)c3c2=O)[C@H](O)[C@@H](O)[C@@H]1O | 1.01 (inactive)
29 | C[C@@H]1CN([C@@H](C)CO)C(=O)Cc2cc(NC(=O)Nc3ccccc3)ccc2O[C@@H]1CN(C)Cc1ccc(Oc2ccccc2)cc1 | 0.967 (inactive)
30 | C[C@H]1CN([C@@H](C)CO)C(=O)Cc2cc(NC(=O)CCCCCC(=O)Nc3ccccc3N)ccc2O[C@H]1CN(C)C(=O)Nc1ccc(C(F)(F)F)cc1 | 0.958 (inactive)
31 | Cc1noc(C)c1NC(=O)N(C)C[C@H]1Oc2ccc(NS(=O)(=O)c3c(C)noc3C)cc2CC(=O)N([C@@H](C)CO)C[C@@H]1C | 0.985 (inactive)
32 | Cc1ccc(S(=O)(=O)Nc2ccc3c(c2)C(=O)N([C@@H](C)CO)C[C@@H](C)[C@@H](CN(C)C(=O)Nc2cccc4ccccc24)OCCCC[C@@H](C)O3)cc1 | 0.998 (inactive)
33 | C[C@@H]1CN([C@H](C)CO)C(=O)c2cc(C#CCN(C)C)cnc2O[C@H]1CN(C)C(=O)CCN1CCCCC1 | 0.983 (inactive)
34 | Cc1noc(C)c1NC(=O)Nc1ccc2c(c1)CC(=O)N([C@H](C)CO)C[C@@H](C)[C@H](CN(C)CC1CC1)O2 | 1.02 (inactive)
35 | CO[C@H]1/C=C\O[C@@]2(C)Oc3c(C)c(O)c4c(O)c(c(/C=N/N=C/N5CCCCC5)c(O)c4c3C2=O)NC(=O)/C(C)=C\C=C/[C@H](C)[C@H](O)[C@@H](C)[C@@H](O)[C@@H](C)[C@H](OC(C)=O)[C@@H]1C | 0.65 (inactive)
36 | COC1C=COC2(C)Oc3c(C)c(O)c4c(O)c(c(C=NN5CCN(C6CCCC6)CC5)c(O)c4c3C2=O)NC(=O)C(C)=CC=CC(C)C(O)C(C)C(O)C(C)C(OC(C)=O)C1C (stereo not drawn) | 0.0719 (active)
37 | Cc1ccc(S(=O)(=O)Nc2ccc3c(c2)C(=O)N([C@@H](C)CO)C[C@@H](C)[C@H](CN(C)C(=O)CCC(F)(F)F)OCCCC[C@H](C)O3)cc1 | 0.979 (inactive)
38 | O=C(C[C@H]1C[C@H]2c3cc(NC(=O)Nc4ccc(C(F)(F)F)cc4)ccc3O[C@H]2[C@H](CO)O1)NCc1ccc(Cl)cc1 | 0.973 (inactive)
39 | C[C@H]1CN([C@@H](C)CO)C(=O)c2cc(C#CC3(O)CCCC3)cnc2O[C@H]1CN(C)C(=O)CN(C)C | 0.988 (inactive)
40 | O=C(NCCCN1CCOCC1)[C@H]1N[C@H]2c3ccc(C4=CCCCC4)c(=O)n3C[C@H]2[C@@H]1CO | 0.98 (inactive)
41 | O=C(O)P(=O)(O)O | 0.0351 (active)
42 | C=CCC[C@@H](Cc1ccc(F)cc1)C(=O)OC[C@@H](Cc1c[nH]c2ccccc12)NC(=O)[C@@H](CC=C)CC(=O)N(CCO)Cc1ccccc1 | 1.1 (inactive)
43 | CCCC#Cc1ccc2c(c1)O[C@@H](CN(C)C(=O)c1cnccn1)[C@@H](C)CN([C@H](C)CO)S2(=O)=O | 0.971 (inactive)
44 | CN(C)CCOC(c1ccccc1)c1ccccc1.Cn1c(=O)c2[nH]c(Cl)nc2n(C)c1=O | 0.0491 (active)
45 | CN[C@H]1CN(c2ccc3c(=O)c(C(=O)O)cn(-c4nccs4)c3n2)C[C@@H]1OC | 0.0372 (active)
46 | CCCCCOc1ccc(-c2cc(-c3ccc(C(=O)N[C@H]4C[C@@H](O)[C@@H](O)NC(=O)[C@H]5[C@@H](O)[C@@H](C)CN5C(=O)[C@H]([C@@H](O)CC(N)=O)NC(=O)[C@H]([C@@H](O)[C@@H](O)c5ccc(O)c(OS(=O)(=O)O)c5)NC(=O)[C@H]5C[C@@H](O)CN5C(=O)[C@H]([C@@H](C)O)NC4=O)cc3)no2)cc1 | 0.952 (inactive)
47 | C[C@@H]1CN([C@@H](C)CO)C(=O)c2cc(NC(=O)C3CCCCC3)ccc2O[C@@H]1CN(C)C(=O)Nc1cccc2ccccc12 | 1.01 (inactive)
48 | Cl.Nc1c2c(nc3ccccc13)CCCC2 | 0.911 (inactive)
49 | CCn1cc(C(=O)O)c(=O)c2cnc(N3CCCC3)nc21 | 1.09 (inactive)
50 | Nc1c2c(nc3ccccc13)CCCC2 | 0.985 (inactive)
51 | C[C@@H]1CN([C@H](C)CO)C(=O)Cc2cc(NC(=O)Nc3ccc(F)cc3)ccc2O[C@@H]1CN(C)S(C)(=O)=O | 0.979 (inactive)
52 | CN(C)c1ccc(O)c2c1C[C@H]1C[C@H]3[C@H](N(C)C)C(=O)[C@@H](C(N)=O)C(=O)[C@@]3(O)C(=O)[C@H]1C2=O | 0.0587 (active)

Row | Structure (SMILES) | relative growth
53 | C[C@@H]1CN([C@@H](C)CO)C(=O)c2cc(NS(=O)(=O)c3ccc(F)cc3)ccc2O[C@@H](C)CCCCO[C@H]1CN(C)Cc1ccccc1 | 0.979 (inactive)
54 | NC(=O)NN=Cc1ccc([N+](=O)[O-])o1 | 0.0474 (active)
55 | Cc1ccc(C(=O)O)c(=O)n1C | 1.02 (inactive)
56 | COc1ccc(NC(=O)N(C)C[C@@H]2Oc3ccc(NC(=O)Nc4ccc(C(F)(F)F)cc4)cc3C(=O)N([C@@H](C)CO)C[C@H]2C)cc1 | 1.03 (inactive)
57 | COCCOC(=O)N1C(=O)[C@@]2(c3cc(C#CCCO)ccc31)[C@H](C(=O)Nc1nc3ccccc3s1)[C@H]1C(=O)O[C@H](c3ccccc3)[C@H](c3ccccc3)N1[C@@H]2c1ccc(O)cc1 | 1.02 (inactive)
58 | Cc1ccc(S(=O)(=O)N(C)C[C@H]2Oc3c(NS(=O)(=O)c4cn(C)cn4)cccc3C(=O)N([C@@H](C)CO)C[C@@H]2C)cc1 | 0.959 (inactive)
59 | CC(C)CNC(=O)C[C@H]1NCCNC1=O | 0.923 (inactive)
60 | Nc1nnc(-c2ccc([N+](=O)[O-])o2)o1 | 0.258 (inactive)
61 | C[C@@H]1CN([C@H](C)CO)C(=O)c2cc(NC(=O)Nc3ccc(C(F)(F)F)cc3)ccc2O[C@H]1CN(C)Cc1ccc(C(F)(F)F)cc1 | 1.02 (inactive)
62 | CC1(C)SC2C(NC(=O)Cc3ccccc3)C(=O)N2C1C(=O)[O-].[K+] (stereo not drawn) | 0.576 (inactive)
63 | CCn1cc(C(=O)N2CCN(C)CC2)c(=O)c2cc(S(=O)(=O)N(C)C)ccc21 | 0.974 (inactive)
64 | C[C@@H]1CN([C@H](C)CO)C(=O)c2cccc(NS(=O)(=O)c3cn(C)cn3)c2O[C@@H]1CN(C)CC1CCCCC1 | 0.98 (inactive)
65 | C[C@@H](O)c1cccc(C(F)(F)F)c1 | 0.986 (inactive)
66 | NC[C@H]1CC[C@H](C(=O)N2CCC(c3ccncc3)CC2)CC1 | 1.03 (inactive)
67 | C[C@H](CO)N1C[C@H](C)[C@H](CN(C)S(=O)(=O)c2cn(C)cn2)OCCCC[C@H](C)Oc2ccc(NS(=O)(=O)c3cccs3)cc2C1=O | 1.01 (inactive)
68 | COc1ccc(-c2c(C)oc3ccc(Cl)cc23)cc1 | 0.992 (inactive)
69 | O=C(C[C@H]1C=C[C@H](NS(=O)(=O)c2ccccc2F)[C@@H](CO)O1)NCCCN1CCOCC1 | 0.993 (inactive)
70 | C[C@@H]1CN([C@@H](C)CO)C(=O)c2cc(NS(=O)(=O)c3ccc(F)cc3)ccc2O[C@@H](C)CCCCO[C@@H]1CN(C)C(=O)Nc1ccc2c(c1)OCO2 | 1.01 (inactive)
71 | CCCC#Cc1ccc2c(c1)O[C@H](CN(C)Cc1ccc3c(c1)OCO3)[C@H](C)CN([C@H](C)CO)S2(=O)=O | 1.05 (inactive)
72 | CN(Cc1ccccc1)C(=O)[C@H](Cc1ccc2ccccc2c1)NC(=O)[C@@H]1CCCN1C(=O)Nc1ccccc1[N+](=O)[O-] | 1.04 (inactive)
73 | CCOC(=O)Cn1cc(F)c(=O)[nH]c1=O | 1.06 (inactive)
74 | CCn1cc(C(=O)O)c(=O)c2cc(F)c(N3CCNC(C)C3)c(F)c21.Cl (stereo not drawn) | 0.0478 (active)
75 | COc1ccc(S(=O)(=O)Nc2ccc3c(c2)C(=O)N([C@@H](C)CO)C[C@@H](C)[C@@H](CN(C)S(=O)(=O)c2cn(C)cn2)O3)cc1 | 0.994 (inactive)
76 | Cl.O=C(O)c1cn(-c2ccc(F)cc2)c2cc(N3CCNCC3)c(F)cc2c1=O | 0.0456 (active)
77 | Cc1ccc2c(c1)[C@](C)(O)CCS2 | 1.01 (inactive)
78 | CCCCCCCCCCCCCCCC[N+](C)(C)CCN(Cc1ccc(OC)cc1)c1ncccn1 | 0.555 (inactive)
